Results taken from PubChem BioAssay.
Active and inactive are the calls of the source.

Key:
[1] = system: Plasmodium falciparum Sir2 (PF13_0152, Sir2A); experiment: pfSir2 binders on small-molecule microarrays, primary screen, biochemical, small-molecule microarray, 635 nm fluorescence (AID 1098); settings: small-molecule microarray binding, fluorescence 635 nm; higher = more signal;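 note: score merges spot fluorescence intensity with its signal-to-noise ratio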
[2] = small-molecule microarray binders of probe aDKK1, primary screen, biochemical, biotinylated probe, 635/667 nm fluorescence (AID 1099); settings: higher = more signal;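 note: score merges 667nm spot fluorescence with signal to noise across triplicate slides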
[3] = small-molecule microarray binders of probe aCHRDL2, primary screen, biochemical, biotinylated probe, 635/667 nm fluorescence (AID 1100); settings: higher = more signal
[4] = splicing luciferase reporter signal modulators, primary screen, spliceosome inhibition project, cell-based, HEK293, splice +/- reporter (AID 1101); settings: luminescence, 24 h, higher = more signal, called active from +8 up or from −8 down;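 note: HEK293 cells carrying a splicing-competent luciferase reporter gene; test concentration not given here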
[5] = target: Fibroblast growth factor 10 (Homo sapiens) (UniProt O15520); experiment: FGF10 binders on small-molecule microarrays, primary screen, biochemical, small-molecule microarray, 635 nm fluorescence (AID 1102); settings: FGF10 binding, fluorescence 635 nm, higher = more signal
[6] = system: glycogen synthase kinase-3 (GSK3A per assay name; protocol says GSK3B); experiment: GSK3 binders on small-molecule microarrays, primary screen, biochemical, small-molecule microarray, 635 nm fluorescence, GSK3A (AID 1103); settings: small-molecule microarray binding, fluorescence 635 nm; higher = more signal; note: the record names both GSK3A and GSK3B
[7] = target: Epidermal growth factor receptor (Homo sapiens) (UniProt P00533); experiment: EGFR binders on small-molecule microarrays, primary screen, biochemical, small-molecule microarray, 635 nm fluorescence (AID 1104); settings: EGFR binding, higher = more signal;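 note: score merges 667 nm emission intensity with spot signal to noise over triplicate slides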
[8] = target: Follistatin-related protein 3 (Homo sapiens) (UniProt O95633); experiment: FSTL3 binders on small-molecule microarrays, primary screen, biochemical, small-molecule microarray, 635 nm fluorescence (AID 1105); settings: FSTL3 binding, higher = more signal;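 note: score merges emission near 667 nm and signal to noise per printed spot across three slides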
[9] = target: Dickkopf-related protein 1 (Homo sapiens) (UniProt O94907); experiment: DKK1 binders on small-molecule microarrays, primary screen, biochemical, small-molecule microarray, 635 nm fluorescence scan (AID 1106); settings: DKK1 binding, higher = more signal;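 note: score merges emission near 667 nm with signal to noise over three replicate slides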
[10] = system: Inhibin beta A chain (activin A); experiment: INHBA (activin A) binders on microarrays, primary screen, biochemical, small-molecule microarray, 635 nm fluorescence scan (AID 1107); settings: small-molecule microarray binding, higher = more signal;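 note: mouse activin A protein probed at 4.33 µg/mL on printed slides; score merges bound-protein fluorescence near 667 nm with spot signal-to-noise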
[11] = system: Human papillomavirus type 1a protein E7 (residues 44-93); experiment: HPV1a E7 fragment binders on microarrays, primary screen, biochemical, small-molecule microarray, residues 44-93, 635 nm fluorescence (AID 1108); settings: small-molecule microarray binding, fluorescence 635 nm; higher = more signal;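 note: E7 fragment applied at 1 µg/mL in TBST for 1 h at 4 C; score combines spot fluorescence with its signal to noise ratio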
[12] = modulators of HCV replicon luciferase signal, primary screen, HCV replication inhibitor project, Huh7 cells, luciferase reporter (AID 1109); settings: 48 h, higher = more signal;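 note: huh7 hepatoma cells harbouring a luciferase neomycin HCV replicon reporter; luciferase luminescence as measure of HCV replicon replication; test concentration not given here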
[13] = target: Left-right determination factor 2 (Homo sapiens) (UniProt O00292); experiment: LEFTY2 binders on small-molecule microarrays, primary screen, biochemical, small-molecule microarray, 635 nm fluorescence scan (AID 1110); settings: LEFTY2 binding, higher = more signal
[14] = target: Calmodulin-1 (Homo sapiens) (UniProt P0DP23); experiment: CALM1 binders on microarrays, EGTA buffer, profiling panel, biochemical, small-molecule microarray, Cy5-labelled CALM1 (AID 1111); settings: Cy5-CALM1 binding fluorescence, higher = more signal;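 note: labelled calmodulin applied in Tris saline Tween buffer holding calcium plus EGTA and DTT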
[15] = target: Calmodulin-1 (Homo sapiens) (UniProt P0DP23); experiment: calcium-bound CALM1 binders on microarrays, profiling panel, artefact control for SMM control-protein annotation, biochemical, small-molecule microarray, Cy5-labelled CALM1, plus calcium (AID 1112); settings: Cy5-CALM1 binding fluorescence, higher = more signal;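 note: score merges spot fluorescence with signal to noise from triplicate slides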
[16] = small-molecule microarray binders of probe aWnt5a, primary screen, biochemical, biotinylated probe, 635/667 nm fluorescence (AID 1113); settings: higher = more signal;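 note: score merges 667 nm fluorescence intensity with signal-to-noise per printed feature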
[17] = small-molecule microarray binders of probe aShh, primary screen, biochemical, biotinylated probe, 635/667 nm fluorescence (AID 1114); settings: higher = more signal;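 note: probe is biotin-labelled aShh protein from a stem cell growth factor screen; measures binding of labelled protein to compounds printed on the slide; score merges feature fluorescence at 667 nm with signal-to-noise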
[18] = small-molecule microarray binders of probe aNog, primary screen, biochemical, biotinylated probe, 635/667 nm fluorescence (AID 1115); settings: higher = more signal;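 note: probe is biotinylated aNog protein used at 0.15 µg/mL for 1 h at 4 C; z-score combines 667 nm fluorescence of each spot with its signal to noise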
[19] = target: Torsin-1A-interacting protein 1 (Homo sapiens) (UniProt Q5JTV8); experiment: LAP1 binders from COS7 cell lysate, primary screen, small-molecule microarray, 635/667 nm fluorescence (AID 1116); settings: COS7-hLAP1 lysate binding, 635 nm fluorescence, higher = more signal
[20] = target: Alpha-bungarotoxin (Bungarus multicinctus) (UniProt P60615); experiment: alpha-bungarotoxin binders on microarray, profiling panel, artefact control for SMM control protein annotation, biochemical, small-molecule microarray, Alexa647 label, 635/667 nm fluorescence (AID 1117); settings: alpha-BTX-A647 binding fluorescence, higher = more signal
Alpha-bungarotoxin (Bungarus multicinctus), sequence (P60615 whole entry, looked up): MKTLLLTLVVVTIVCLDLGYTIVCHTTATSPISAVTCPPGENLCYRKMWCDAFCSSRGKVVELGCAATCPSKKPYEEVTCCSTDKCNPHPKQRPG

Epidermal growth factor receptor (Homo sapiens), sequence (P00533 whole entry, looked up): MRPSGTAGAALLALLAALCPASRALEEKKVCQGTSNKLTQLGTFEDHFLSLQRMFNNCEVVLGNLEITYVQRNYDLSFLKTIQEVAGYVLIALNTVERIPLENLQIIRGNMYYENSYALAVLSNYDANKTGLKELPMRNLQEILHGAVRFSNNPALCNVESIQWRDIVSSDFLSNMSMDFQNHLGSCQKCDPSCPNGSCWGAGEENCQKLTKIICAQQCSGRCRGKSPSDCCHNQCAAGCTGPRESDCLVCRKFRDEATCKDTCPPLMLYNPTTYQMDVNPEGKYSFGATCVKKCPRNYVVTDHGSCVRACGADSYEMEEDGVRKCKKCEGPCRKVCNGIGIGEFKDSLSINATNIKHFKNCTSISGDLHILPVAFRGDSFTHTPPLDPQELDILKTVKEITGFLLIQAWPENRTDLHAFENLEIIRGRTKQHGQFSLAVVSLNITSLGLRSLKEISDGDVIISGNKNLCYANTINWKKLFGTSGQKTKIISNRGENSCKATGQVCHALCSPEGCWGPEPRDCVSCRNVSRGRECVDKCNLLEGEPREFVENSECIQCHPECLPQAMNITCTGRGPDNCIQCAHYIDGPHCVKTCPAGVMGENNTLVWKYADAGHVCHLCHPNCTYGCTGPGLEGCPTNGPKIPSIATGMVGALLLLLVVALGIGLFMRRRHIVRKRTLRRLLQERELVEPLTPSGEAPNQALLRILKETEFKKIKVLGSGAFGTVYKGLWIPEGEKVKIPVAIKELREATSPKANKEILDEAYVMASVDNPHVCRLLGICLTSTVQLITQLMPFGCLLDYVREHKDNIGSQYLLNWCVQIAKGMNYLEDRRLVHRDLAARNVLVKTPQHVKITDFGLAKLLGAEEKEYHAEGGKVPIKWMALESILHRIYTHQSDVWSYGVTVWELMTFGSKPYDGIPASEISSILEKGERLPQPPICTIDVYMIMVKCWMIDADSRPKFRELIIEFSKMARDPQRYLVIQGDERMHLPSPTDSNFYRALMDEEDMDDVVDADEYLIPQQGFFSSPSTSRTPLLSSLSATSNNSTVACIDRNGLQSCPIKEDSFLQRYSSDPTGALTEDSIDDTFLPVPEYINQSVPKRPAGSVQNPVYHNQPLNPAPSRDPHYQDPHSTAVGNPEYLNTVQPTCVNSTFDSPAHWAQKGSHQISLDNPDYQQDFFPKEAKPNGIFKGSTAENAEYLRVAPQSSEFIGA
Fibroblast growth factor 10 (Homo sapiens), sequence (O15520 whole entry, looked up): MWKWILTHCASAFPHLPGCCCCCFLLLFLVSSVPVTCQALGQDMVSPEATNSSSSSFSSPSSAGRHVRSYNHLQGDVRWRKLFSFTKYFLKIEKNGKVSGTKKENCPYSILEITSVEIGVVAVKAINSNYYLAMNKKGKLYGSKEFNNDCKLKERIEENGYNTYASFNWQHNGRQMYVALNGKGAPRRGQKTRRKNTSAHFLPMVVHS
Left-right determination factor 2 (Homo sapiens), sequence (O00292 whole entry, looked up): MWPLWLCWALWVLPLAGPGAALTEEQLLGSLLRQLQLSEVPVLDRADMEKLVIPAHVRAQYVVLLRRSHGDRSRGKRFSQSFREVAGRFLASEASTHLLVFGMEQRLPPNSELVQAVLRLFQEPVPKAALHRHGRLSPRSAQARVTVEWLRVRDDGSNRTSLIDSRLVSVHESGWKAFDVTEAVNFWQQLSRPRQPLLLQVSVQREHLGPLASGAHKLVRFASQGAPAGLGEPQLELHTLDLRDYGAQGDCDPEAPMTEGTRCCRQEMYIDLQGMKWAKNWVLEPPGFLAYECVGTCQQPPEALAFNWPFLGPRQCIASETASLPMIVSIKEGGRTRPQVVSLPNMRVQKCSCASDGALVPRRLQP
Follistatin-related protein 3 (Homo sapiens), sequence (O95633 whole entry, looked up): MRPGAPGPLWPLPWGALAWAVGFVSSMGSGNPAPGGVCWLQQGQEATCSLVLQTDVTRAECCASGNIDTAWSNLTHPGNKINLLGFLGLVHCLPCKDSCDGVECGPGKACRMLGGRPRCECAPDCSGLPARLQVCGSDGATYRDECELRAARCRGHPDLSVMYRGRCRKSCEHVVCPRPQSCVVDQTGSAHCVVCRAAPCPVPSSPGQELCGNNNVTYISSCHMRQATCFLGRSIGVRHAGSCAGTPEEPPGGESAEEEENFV
Dickkopf-related protein 1 (Homo sapiens), sequence (O94907 whole entry, looked up): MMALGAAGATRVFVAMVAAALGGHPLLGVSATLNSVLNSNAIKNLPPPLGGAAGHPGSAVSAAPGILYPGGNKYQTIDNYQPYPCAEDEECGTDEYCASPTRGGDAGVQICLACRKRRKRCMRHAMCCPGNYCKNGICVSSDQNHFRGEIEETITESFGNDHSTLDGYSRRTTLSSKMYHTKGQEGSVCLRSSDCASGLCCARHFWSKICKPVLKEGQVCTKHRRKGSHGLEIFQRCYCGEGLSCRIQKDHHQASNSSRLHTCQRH
Torsin-1A-interacting protein 1 (Homo sapiens), sequence (Q5JTV8 whole entry, looked up): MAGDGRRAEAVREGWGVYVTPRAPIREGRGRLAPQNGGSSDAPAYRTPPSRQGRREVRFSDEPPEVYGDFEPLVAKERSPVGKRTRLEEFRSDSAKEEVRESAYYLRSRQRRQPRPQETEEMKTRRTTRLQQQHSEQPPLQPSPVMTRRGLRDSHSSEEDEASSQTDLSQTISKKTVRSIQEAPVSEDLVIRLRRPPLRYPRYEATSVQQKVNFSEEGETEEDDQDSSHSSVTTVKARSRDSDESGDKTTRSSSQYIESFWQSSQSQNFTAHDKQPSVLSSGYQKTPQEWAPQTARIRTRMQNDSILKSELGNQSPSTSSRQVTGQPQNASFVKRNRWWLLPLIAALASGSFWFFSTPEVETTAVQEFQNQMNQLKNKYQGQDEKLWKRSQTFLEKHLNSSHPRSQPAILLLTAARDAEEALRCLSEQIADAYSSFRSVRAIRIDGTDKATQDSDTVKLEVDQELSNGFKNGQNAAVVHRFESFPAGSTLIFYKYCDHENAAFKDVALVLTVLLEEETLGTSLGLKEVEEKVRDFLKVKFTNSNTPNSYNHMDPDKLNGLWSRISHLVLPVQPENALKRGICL

SMILES	composite z-score [1]	composite z-score [2]	composite z-score [3]	z-score [4]	composite z-score [5]	composite z-score [6]	composite z-score [7]	composite z-score [8]	composite z-score [9]	composite z-score [10]	composite z-score [11]	z-score [12]	composite z-score [13]	composite z-score [14]	composite z-score [15]	composite z-score [16]	composite z-score [17]	composite z-score [18]	composite z-score [19]	composite z-score [20]
C=C(CCCC)/C(=C/C[C@@H](OC(C)=O)c1cccc(OCCO)c1)c1cc(C(=O)OC)ccc1OC	1.31	-0.113	0.0282	-0.509 (inactive)	-0.004	-0.657	-0.347	0.212	-0.08	0.863	0.364	-2.02	-0.227	-0.405	-0.788	-0.119	0.111	-0.18	0.714	0.621
COC(=O)C(CC#Cc1ccc2c(c1)[C@]1(C(=O)N2)[C@H](C(=O)N2CCCCCCC2)[C@H]2C(=O)O[C@H](c3ccccc3)[C@H](c3ccccc3)N2[C@@H]1c1ccc(OCCO)cc1)C(=O)OC	2.26	2.85	1.58	0.741 (inactive)	1.63	1.5	1.94	1.71	2.55	1.73	1.55	-1.57	1.76	3.07	1.68	1.63	3.53	3.7	6.05	4.36
CC1CC/C=C\[C@H]2OC34C=CCN(CCN5CCOCC5)C(=O)[C@H]3N(C(CO)C(C)C)C(=O)[C@@H]4C2C(=O)O1 (stereo not given in full)	1.5	-0.155	0.0473	-0.192 (inactive)	-0.268	0.169	-0.31	-0.239	-0.112	1.17	0.0179	-0.278	-0.0839	-0.388	-1.05	-0.105	0.0469	-0.126	-0.46	-0.157
CCOC(=O)C=C1C[C@@H](c2cccc([N+](=O)[O-])c2)O[C@@H](c2cccc([N+](=O)[O-])c2)O1	0.765	1.15	0.895	0.435 (inactive)	0.567	1.27	0.46	0.747	0.514	0.594	0.478	-1.96	0.584	1.68	0.966	0.0289	0.317	1.64	0.785	1.05
CCCCC(=C=CC[C@@H](O)c1ccc(OCCO)cc1)CCO	0.413	-0.0198	-0.305	-0.755 (inactive)	0.701	-0.246	-0.899	-0.281	-0.549	1.09	-0.919	-0.96	-0.488	-0.45	0.0486	-0.101	-0.154	-0.314	0.764	0.657
[N-]=[N+]=Nc1ccccc1C[C@@]1(C(=O)NCc2ccccc2)N=C(c2ccc(OCCCO)cc2)O[C@@H]1c1ccccc1	1.22	0.95	1.03	-0.0448 (inactive)	1.14	1.29	0.165	1.06	0.313	0.838	1.08	-1.76	0.262	1.41	0.313	0.534	0.0326	2.22	1.13	0.39
COCCCNC(=O)[C@@]1(c2ccc([N+](=O)[O-])cc2)CC(=O)N(C2CCCCC2)[C@@H]1c1ccc(CO)cc1I	1.62	0.0269	0.64	-1.1 (inactive)	0.453	1.16	-0.323	0.102	-0.582	0.717	-0.191	-1.9	-0.199	0.582	-0.0952	-0.0051	-0.0904	0.968	1.17	0.302
C=CC[C@@]1(C(=O)NCCCOC)N=C(c2ccc(OCCCO)cc2)O[C@@H]1c1ccccc1CN=[N+]=[N-]	1.5	0.739	0.772	-0.226 (inactive)	1.38	1.31	0.0652	1.2	-0.0117	1.14	1.42	-2.12	0.266	1.66	0.414	0.0391	-0.13	0.396	0.957	1.19
COc1ccc([Si](C)(C)[C@H]2[C@H](CCO)O[C@@]3(C(=O)N(Cc4ccccc4)c4ccc(NC(=O)[C@H](C)O)cc43)[C@@H]2C)cc1	1.18	0.305	0.29	-2.35 (inactive)	0.139	0.0488	-0.0574	-0.0813	-0.119	0.209	1.37	-5.05	0.424	0.362	0.195	0.026	-0.138	0.514	0.795	0.627
C=CCNC(=O)[C@@H]1[C@H]2C(=O)O[C@H](c3ccccc3)[C@H](c3ccccc3)N2[C@H](c2ccc(OCCO)cc2)[C@@]12C(=O)N(C(=O)OCCOC)c1ccccc12	1.2	-0.144	0.496	0.263 (inactive)	1.28	1.08	0.459	1.03	0.0392	0.745	1.11	-0.945	0.47	0.789	0.132	-0.096	0.0639	-0.103	1.58	1.04
Cc1cccc([C@H]2C[C@H]3C(Br)=C[C@@]2(CO)C(=O)[C@]32CO2)c1	0.259	0.0578	0.382	-0.34 (inactive)	1.01	0.0353	-0.0766	0.159	-0.166	0.55	0.863	-1.27	-0.427	-0.496	-0.0921	-0.0566	-0.0348	0.247	-0.374	-0.357
